These results are taken from PubChem BioAssay.

Test [1] concerns Plasmodium falciparum Sir2 (PF13_0152, Sir2A). Description: Plasmodium falciparum Sir2A binding compounds – biochemical, small-molecule microarray, 635 nm fluorescence, primary screen (AID 1098).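 Note: score merges spot fluorescence intensity with its signal-to-noise ratio.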 The following applies: fluorescence 635 nm, higher = more signal.
A short description of test [2]: probe aDKK1 binding to arrayed compounds – biochemical, biotinylated probe, 635/667 nm fluorescence, primary screen (AID 1099).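 Note: score merges 667nm spot fluorescence with signal to noise across triplicate slides.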 To be noted: small-molecule microarray, higher = more signal.
A short description of test [3]: probe aCHRDL2 binding to arrayed compounds – biochemical, biotinylated probe, 635/667 nm fluorescence, primary screen (AID 1100). The following applies: small-molecule microarray, higher = more signal.
The nature of test [4]: change in splice reporter luminescence, either direction, cell-based, HEK293, spliceosome inhibition project, primary screen (AID 1101).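 Note: HEK293 cells carrying a splicing-competent luciferase reporter gene; test concentration not given here.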 To be noted: HEK293 splicing luciferase reporter, 24 h, higher = more signal, called active from +8 up or from −8 down. In general terms: A reporter such as luciferase makes a cellular process visible.
Test [5] concerns the target Fibroblast growth factor 10 (Homo sapiens) (UniProt O15520). Description: compounds binding fibroblast growth factor 10 – biochemical, small-molecule microarray, 635 nm fluorescence, primary screen (AID 1102). To be noted: FGF10 binding, fluorescence 635 nm, higher = more signal.
The test system of test [6] is glycogen synthase kinase-3 (GSK3A per assay name; protocol says GSK3B). Description: compounds binding glycogen synthase kinase-3 – biochemical, small-molecule microarray, 635 nm fluorescence, GSK3A, primary screen (AID 1103). Note: the record names both GSK3A and GSK3B. The following applies: fluorescence 635 nm, higher = more signal.
For test [7], the target named is Epidermal growth factor receptor (Homo sapiens) (UniProt P00533). The test is described as follows: compounds binding epidermal growth factor receptor – biochemical, small-molecule microarray, 635 nm fluorescence, primary screen (AID 1104).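 Note: score merges 667 nm emission intensity with spot signal to noise over triplicate slides.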 To be noted: EGFR binding, higher = more signal.
Epidermal growth factor receptor (Homo sapiens), sequence (P00533 whole entry, looked up): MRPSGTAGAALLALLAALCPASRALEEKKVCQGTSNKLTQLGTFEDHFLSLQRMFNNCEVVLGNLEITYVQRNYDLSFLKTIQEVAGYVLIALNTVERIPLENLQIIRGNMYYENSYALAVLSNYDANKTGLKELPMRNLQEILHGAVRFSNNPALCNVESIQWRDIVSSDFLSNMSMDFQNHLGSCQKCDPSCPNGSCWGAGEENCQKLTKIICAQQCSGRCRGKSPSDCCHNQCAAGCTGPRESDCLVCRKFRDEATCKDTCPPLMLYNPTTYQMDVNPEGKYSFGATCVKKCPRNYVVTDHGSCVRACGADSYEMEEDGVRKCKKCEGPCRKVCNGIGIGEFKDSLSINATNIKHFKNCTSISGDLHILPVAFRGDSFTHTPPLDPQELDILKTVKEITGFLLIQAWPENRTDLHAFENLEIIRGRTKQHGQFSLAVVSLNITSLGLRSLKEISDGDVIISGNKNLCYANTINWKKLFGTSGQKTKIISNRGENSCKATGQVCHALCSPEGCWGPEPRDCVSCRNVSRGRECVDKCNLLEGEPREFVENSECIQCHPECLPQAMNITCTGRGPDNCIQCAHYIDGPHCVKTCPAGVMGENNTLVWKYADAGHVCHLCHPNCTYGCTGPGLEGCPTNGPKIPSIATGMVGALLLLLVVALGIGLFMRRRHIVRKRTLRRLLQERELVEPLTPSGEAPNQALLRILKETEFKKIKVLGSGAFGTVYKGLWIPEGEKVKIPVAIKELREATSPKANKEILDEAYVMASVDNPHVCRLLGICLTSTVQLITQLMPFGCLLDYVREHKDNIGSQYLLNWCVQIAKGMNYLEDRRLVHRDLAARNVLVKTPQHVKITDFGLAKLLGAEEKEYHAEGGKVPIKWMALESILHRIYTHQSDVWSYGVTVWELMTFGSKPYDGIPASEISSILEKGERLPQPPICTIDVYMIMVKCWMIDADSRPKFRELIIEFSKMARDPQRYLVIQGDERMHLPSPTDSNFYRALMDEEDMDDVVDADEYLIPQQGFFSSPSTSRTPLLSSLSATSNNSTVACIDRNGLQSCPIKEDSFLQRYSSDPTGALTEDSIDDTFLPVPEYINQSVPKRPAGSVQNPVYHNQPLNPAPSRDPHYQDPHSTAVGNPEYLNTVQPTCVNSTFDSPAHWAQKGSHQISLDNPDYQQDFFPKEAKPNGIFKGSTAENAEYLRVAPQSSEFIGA
Test [8] concerns the target Follistatin-related protein 3 (Homo sapiens) (UniProt O95633). Description: compounds binding follistatin-related protein 3 – biochemical, small-molecule microarray, 635 nm fluorescence, primary screen (AID 1105).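 Note: score merges emission near 667 nm and signal to noise per printed spot across three slides.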 The following applies: FSTL3 binding, higher = more signal.
The target of test [9] is Dickkopf-related protein 1 (Homo sapiens) (UniProt O94907). Description: small molecules binding DKK1 protein – biochemical, small-molecule microarray, 635 nm fluorescence scan, primary screen (AID 1106).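 Note: score merges emission near 667 nm with signal to noise over three replicate slides.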 The following applies: higher = more signal.
Dickkopf-related protein 1 (Homo sapiens), sequence (O94907 whole entry, looked up): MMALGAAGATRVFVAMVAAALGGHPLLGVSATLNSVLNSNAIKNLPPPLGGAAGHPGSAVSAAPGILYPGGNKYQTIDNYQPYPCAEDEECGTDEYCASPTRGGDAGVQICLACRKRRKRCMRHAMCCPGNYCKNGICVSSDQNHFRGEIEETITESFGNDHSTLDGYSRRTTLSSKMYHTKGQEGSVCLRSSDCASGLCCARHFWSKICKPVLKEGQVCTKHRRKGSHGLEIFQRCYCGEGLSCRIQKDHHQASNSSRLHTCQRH
The subject of test [10] is Inhibin beta A chain (activin A). The test is described as follows: small molecules binding activin A – biochemical, small-molecule microarray, 635 nm fluorescence scan, primary screen (AID 1107).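 Note: mouse activin A protein probed at 4.33 µg/mL on printed slides; score merges bound-protein fluorescence near 667 nm with spot signal-to-noise.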 To be noted: INHBA, higher = more signal.
Test [11] has as its system Human papillomavirus type 1a protein E7 (residues 44-93). The test is described as follows: small molecules binding HPV E7 44-93 – biochemical, small-molecule microarray, residues 44-93, 635 nm fluorescence, primary screen (AID 1108).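 Note: E7 fragment applied at 1 µg/mL in TBST for 1 h at 4 C; score combines spot fluorescence with its signal to noise ratio.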 To be noted: fluorescence 635 nm, higher = more signal.
Test [12] can be described thus: hepatitis C replication reporter changes, two-sided – Huh7 cells, luciferase reporter, HCV replication inhibitor project, primary screen (AID 1109).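 Note: huh7 hepatoma cells harbouring a luciferase neomycin HCV replicon reporter; luciferase luminescence as measure of HCV replicon replication; test concentration not given here.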 The following applies: Huh7 HCV replicon luciferase reporter, 48 h; higher = more signal.
In test [13] the target is Left-right determination factor 2 (Homo sapiens) (UniProt O00292). The test is described as follows: small molecules binding LEFTY2 protein – biochemical, small-molecule microarray, 635 nm fluorescence scan, primary screen (AID 1110). The following applies: higher = more signal.
Left-right determination factor 2 (Homo sapiens), sequence (O00292 whole entry, looked up): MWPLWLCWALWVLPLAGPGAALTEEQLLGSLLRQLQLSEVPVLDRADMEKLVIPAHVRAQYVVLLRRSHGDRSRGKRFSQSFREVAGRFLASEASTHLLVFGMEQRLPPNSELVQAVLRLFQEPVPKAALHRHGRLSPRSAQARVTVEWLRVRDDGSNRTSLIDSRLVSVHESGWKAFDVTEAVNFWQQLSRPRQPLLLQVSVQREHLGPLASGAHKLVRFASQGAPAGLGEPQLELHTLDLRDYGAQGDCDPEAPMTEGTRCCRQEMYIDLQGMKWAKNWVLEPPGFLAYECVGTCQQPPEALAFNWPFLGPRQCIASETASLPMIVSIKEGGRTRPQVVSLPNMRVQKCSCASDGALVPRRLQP
The target in test [14] is Calmodulin-1 (Homo sapiens) (UniProt P0DP23). The test is described as follows: small molecules binding calmodulin-1 with EGTA – biochemical, small-molecule microarray, Cy5-labelled CALM1, profiling panel (AID 1111).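 Note: labelled calmodulin applied in Tris saline Tween buffer holding calcium plus EGTA and DTT.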 The following applies: Cy5-CALM1 binding fluorescence, higher = more signal.
Test [15] has the same target. The test is described as follows: small molecules binding Ca-loaded calmodulin-1 – biochemical, small-molecule microarray, Cy5-labelled CALM1, plus calcium, artefact control for SMM control-protein annotation, profiling panel (AID 1112).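 Note: score merges spot fluorescence with signal to noise from triplicate slides.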 To be noted: Cy5-CALM1 binding fluorescence, higher = more signal.
The nature of test [16]: probe aWnt5a binding to arrayed compounds – biochemical, biotinylated probe, 635/667 nm fluorescence, primary screen (AID 1113).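 Note: score merges 667 nm fluorescence intensity with signal-to-noise per printed feature.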 The following applies: small-molecule microarray, higher = more signal.
Test [17] is described as follows: probe aShh binding to arrayed compounds – biochemical, biotinylated probe, 635/667 nm fluorescence, primary screen (AID 1114).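 Note: probe is biotin-labelled aShh protein from a stem cell growth factor screen; measures binding of labelled protein to compounds printed on the slide; score merges feature fluorescence at 667 nm with signal-to-noise.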 To be noted: small-molecule microarray, higher = more signal.
Test [18] is described as follows: probe aNog binding to arrayed compounds – biochemical, biotinylated probe, 635/667 nm fluorescence, primary screen (AID 1115).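 Note: probe is biotinylated aNog protein used at 0.15 µg/mL for 1 h at 4 C; z-score combines 667 nm fluorescence of each spot with its signal to noise.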 The following applies: small-molecule microarray, higher = more signal.
The target of test [19] is Torsin-1A-interacting protein 1 (Homo sapiens) (UniProt Q5JTV8). Description: compound microarray binding of lysate hLAP1 – cell lysate, small-molecule microarray, COS7 lysate, 635/667 nm fluorescence, primary screen (AID 1116). To be noted: 635 nm fluorescence, higher = more signal.
Torsin-1A-interacting protein 1 (Homo sapiens), sequence (Q5JTV8 whole entry, looked up): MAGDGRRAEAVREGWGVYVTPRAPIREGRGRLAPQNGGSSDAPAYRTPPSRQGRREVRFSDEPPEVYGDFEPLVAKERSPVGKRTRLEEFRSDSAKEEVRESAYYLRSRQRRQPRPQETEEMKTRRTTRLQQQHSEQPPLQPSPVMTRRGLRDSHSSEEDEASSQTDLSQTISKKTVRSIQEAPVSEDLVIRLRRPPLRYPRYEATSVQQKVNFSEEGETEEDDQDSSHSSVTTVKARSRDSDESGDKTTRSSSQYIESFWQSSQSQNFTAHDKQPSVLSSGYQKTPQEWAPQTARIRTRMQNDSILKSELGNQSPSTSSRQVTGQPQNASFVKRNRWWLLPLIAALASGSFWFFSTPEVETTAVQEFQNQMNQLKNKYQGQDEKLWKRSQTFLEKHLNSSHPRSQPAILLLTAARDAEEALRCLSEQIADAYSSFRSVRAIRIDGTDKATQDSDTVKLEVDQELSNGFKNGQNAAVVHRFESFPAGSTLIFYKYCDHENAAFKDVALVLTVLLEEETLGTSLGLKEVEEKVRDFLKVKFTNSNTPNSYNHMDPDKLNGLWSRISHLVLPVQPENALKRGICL
Test [20] addresses Alpha-bungarotoxin (Bungarus multicinctus) (UniProt P60615). Description: compounds binding labelled alpha-BTX control protein – biochemical, small-molecule microarray, Alexa647 label, 635/667 nm fluorescence, artefact control for SMM control protein annotation, profiling panel (AID 1117). To be noted: alpha-BTX-A647 binding fluorescence, higher = more signal.

SMILES strings stand for the structures. Activity calls are given as the source filed them.

Alpha-bungarotoxin (Bungarus multicinctus), sequence (P60615 whole entry, looked up): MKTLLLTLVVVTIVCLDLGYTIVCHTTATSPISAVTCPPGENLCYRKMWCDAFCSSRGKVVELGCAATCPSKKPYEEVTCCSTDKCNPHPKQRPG
Follistatin-related protein 3 (Homo sapiens), sequence (O95633 whole entry, looked up): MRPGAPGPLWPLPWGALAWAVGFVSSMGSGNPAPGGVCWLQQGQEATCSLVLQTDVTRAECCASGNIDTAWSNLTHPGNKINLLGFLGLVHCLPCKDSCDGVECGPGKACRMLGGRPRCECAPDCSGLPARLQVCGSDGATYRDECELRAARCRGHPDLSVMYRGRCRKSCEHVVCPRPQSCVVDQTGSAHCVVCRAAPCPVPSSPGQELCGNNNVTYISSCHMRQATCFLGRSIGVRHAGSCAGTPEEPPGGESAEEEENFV
Fibroblast growth factor 10 (Homo sapiens), sequence (O15520 whole entry, looked up): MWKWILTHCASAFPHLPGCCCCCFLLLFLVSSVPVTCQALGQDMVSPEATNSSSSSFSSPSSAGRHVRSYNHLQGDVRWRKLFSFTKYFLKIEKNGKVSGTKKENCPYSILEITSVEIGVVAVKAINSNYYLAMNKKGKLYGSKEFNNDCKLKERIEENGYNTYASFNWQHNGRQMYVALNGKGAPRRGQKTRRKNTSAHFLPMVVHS

Consider `CCCCCCCCCCC(O)C1C=CC2C(=O)N(c3ccccc3)C(=O)C2N1Nc1ccccc1F` (stereo not given), for which the composite z-score in test [1] is 0.565; in test [2], 0.0158; in [3], 0.973; in [5] it was -0.387; in test [6] it was -0.676; in test [7] it was -0.571. In addition, the composite z-score is -0.292 in [8]; -0.867 in test [9]; 1.21 in test [10]; 0.648 in [11]; -0.24 in test [13]; 1.03 in test [14]. For the same compound, the composite z-score is 1.07 in test [15]; -0.0715 in test [16]; 0.246 in [17]; 0.238 in [18]; 0.0092 in test [19]; 0.533 in test [20]. Further, the z-score in [4] is 1.25 (inactive); in test [12], -0.211.

Consider `CC(C)c1ccc(NN2C(C(O)Cc3ccccc3)C=CC3C(=O)N(c4ccccc4)C(=O)C32)cc1` (stereo not given), for which the composite z-score was 0.587 in test [1]; 0.655 in [2]; 0.811 in test [3]; 0.932 in test [5]; 1.04 in [6]; 0.399 in test [7]. The composite z-score was 1.26 in test [8]; 0.241 in test [9]; -0.323 in test [10]; 1.33 in test [11]; 0.126 in test [13]; 2.05 in test [14]. Also, the composite z-score in test [15] is 0.744; in test [16], -0.0819; in test [17], 0.23; in [18], 1.53; in [19] it was 0.98; in [20], 1.06. In addition, the z-score was -0.469 (inactive) in [4] and 0.843 in [12].

As to `Cc1ccc(S[C@]2(C(=O)NC(C)C)CC(=O)N(Cc3ccccc3Cl)[C@@H]2c2ccc(CO)cc2)cc1`, the composite z-score is 1.23 in test [1]; 0.17 in [2]; 0.865 in test [3]; -0.465 in [5]; -0.628 in test [6]; -1.04 in [7]. The composite z-score in [8] is -1.2; in test [9] it was -1.47; in [10] it was -0.318; in test [11] it was 0.949; in test [13] it was -1.76; in test [14], -0.142. The composite z-score in test [15] is 0.214; in test [16] it was -0.154; in [17], -0.0035; in [18], -0.429; in [19], 0.98; in test [20], 1.07. Moreover, the z-score in test [4] is -0.864 (inactive); in test [12] it was -1.81.

As to `COCCCNC(=O)[C@@]1(c2ccc([N+](=O)[O-])cc2)CC(=O)N(CC23CC4CC(CC(C4)C2)C3)[C@@H]1c1ccc(CO)cc1I`, the composite z-score in test [1] was 1.02; in [2], 0.541; in test [3] it was 0.847; in test [5] it was -0.0432; in test [6], -0.115; in [7], -0.392. Besides, the composite z-score in [8] was -0.36; in test [9], -0.15; in test [10], 0.126; in [11], 0.952; in test [13], -0.381; in test [14] it was 0.425. For the same compound, the composite z-score is 0.729 in test [15]; -0.104 in [16]; 0.337 in [17]; 0.536 in [18]; 0.157 in test [19]; 1.22 in test [20]. The z-score in [4] is 3.68 (inactive); in test [12], -3.15.

For `Cc1ccc(N2C(=O)c3ccccc3[C@](C)(C(=O)NCc3ccccc3)[C@@H]2c2ccc(CO)cc2)nc1`, the composite z-score in [1] was 1.39; in test [2] it was 0.499; in test [3] it was 0.615; in [5], 0.0497; in test [6], -0.341; in test [7] it was -0.219. Further, the composite z-score in [8] was -0.192; in [9] it was 0.381; in test [10] it was 1.21; in test [11], -0.192; in [13], -0.0146; in test [14], -0.416. Moreover, the composite z-score in test [15] is -0.497; in [16], 0.0079; in [17] it was -0.0837; in [18], -0.108; in test [19], 0.263; in [20], -0.3. The results for the z-score in test [4] and in [12] were -0.0691 (inactive) and 0.478, respectively.
